USP1-UAF1 inh = Inhibitors of USP1/UAF1: Primary Screen; AID 743255, 2014; actives 0.23% (n = 390,000); Potency, µM (series often up to 57.1 µM), for inactives: at the highest dose activity change, negative = inhibition, usual class: inhibitors; recombinant USP1/UAF1, Ub-Rhodamine cleavage fluorescence; Ubiquitin carboxyl-terminal hydrolase 1 (Homo sapiens), O94782; further: potency means the concentration at half of the fitted maximal effect; nearly all actives have a fitted effect of over 60% in size
Target sequence (O94782 whole entry, looked up): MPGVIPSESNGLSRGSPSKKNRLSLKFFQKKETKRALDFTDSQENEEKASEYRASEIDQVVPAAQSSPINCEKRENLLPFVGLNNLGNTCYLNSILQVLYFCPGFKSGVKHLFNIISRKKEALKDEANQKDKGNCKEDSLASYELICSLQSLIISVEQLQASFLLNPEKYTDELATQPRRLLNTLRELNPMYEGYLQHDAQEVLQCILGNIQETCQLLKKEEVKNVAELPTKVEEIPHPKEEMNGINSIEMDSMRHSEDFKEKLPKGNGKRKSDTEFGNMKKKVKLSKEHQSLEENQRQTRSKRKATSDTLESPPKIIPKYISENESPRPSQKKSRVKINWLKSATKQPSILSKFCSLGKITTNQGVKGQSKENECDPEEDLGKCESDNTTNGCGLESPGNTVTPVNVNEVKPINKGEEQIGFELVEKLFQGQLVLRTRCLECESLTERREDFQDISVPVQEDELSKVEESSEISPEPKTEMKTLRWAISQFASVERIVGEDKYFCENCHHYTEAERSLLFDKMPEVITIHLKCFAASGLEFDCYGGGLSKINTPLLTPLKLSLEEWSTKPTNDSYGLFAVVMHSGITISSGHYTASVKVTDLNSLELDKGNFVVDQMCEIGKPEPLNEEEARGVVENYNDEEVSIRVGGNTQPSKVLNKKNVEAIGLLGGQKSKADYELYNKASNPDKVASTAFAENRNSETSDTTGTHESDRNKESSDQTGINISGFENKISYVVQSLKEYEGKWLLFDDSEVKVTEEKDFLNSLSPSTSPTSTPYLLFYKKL
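1 nM enzyme complex + cpd, 15 min RT; start with Ub-Rho 150nM final; kinetic fluorescence ex 480/em 540, 6 reads q60 s. Buffer 50mM HEPES pH 7.8, 0.5mM EDTA, 0.1 mg/ml BSA, 1mM TCEP, 0.01% Tween-20.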
Tau fluor counter = Counterscreen qHTS for Inhibitors of Tau Fibril Formation, Fluorescence Polarization; actives 0.93% (n = 280,000); Potency, µM (titrated, usually from 57.7 µM), for the others: top-dose activity change, negative = decrease; tau K18 P301L Alexa594 fluorescence, heparin fibrillization; further: potency means the concentration at half of the fitted maximal effect; nearly all actives have a fitted effect of over 55% in size
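Human tau K18 P301L (15 uM unlabeled, 0.24 uM Alexa 594-labeled) in 100 mM sodium acetate pH 7 with 20 uM heparin, 6 hr at 37 C. ThT 30 uM added, 1 hr ambient; Alexa 594 FP and total fluorescence read at 555/632 nm.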
FBPA coupling cs = qHTS Assay for Inhibitors of Fructose-1,6-bisphosphate Aldolase from Giardia Lamblia: Coupling assay counterscreen; coupling enzyme system counterscreen, AmpLite Red fluorescence; activity change, negative = inhibition, % at 58.2 µM, hits read low; actives 0.67% (n = 290,000); in the data active means activity change below about -30%
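Counterscreen of the coupled detection system alone, without aldolase: glyceraldehyde-3-phosphate coupling enzymes plus AmpLite Red readout. Compounds at 57.5 uM final, 10 min RT preincubation, 20 min RT reaction, fluorescence 525/598 nm.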
Tau FP inhib = qHTS for Inhibitors of Tau Fibril Formation, Fluorescence Polarization | Microtubule-associated protein tau (Homo sapiens), P10636 | K18 P301L tau heparin fibrillization, Alexa594 FP, 6 h | Potency, µM (doses to about 57.7 µM), without a hit: at the highest dose activity, negative = inhibition, actives largely listed as inhibitors | actives 0.39% (n = 280,000); further: potency means the concentration at half of the fitted maximal effect; nearly all actives have a fitted effect of over 55% in size
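Human K18 P301L fragment (15 uM unlabeled plus 0.24 uM Alexa 594-labeled) in 100 mM sodium acetate pH 7 with compound, aggregation induced by 20 uM heparin for 6 hr at 37 C. ThT (30 uM) added for 1 hr, then Alexa 594 FP read.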
Tau ThT inhib = qHTS for Inhibitors of Tau Fibril Formation, Thioflavin T Binding; actives 2.1% (n = 270,000); recombinant tau K18 P301L (four-repeat tau fragment), heparin-induced fibrillization, ThT fluorescence; Potency, µM (top dose mostly 57.4 µM), for the others: top-dose activity, negative = inhibition, usual class: inhibitors; Microtubule-associated protein tau (Homo sapiens), P10636; AID 1460, 2008; further: potency means the concentration at half of the fitted maximal effect; nearly all actives have a fitted effect of over 55% in size
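In this qHTS, human K18 P301L tau is incubated with compound and heparin for 6 hr at 37 C, and Thioflavin T fluorescence then reports fibril load.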
Starred values were filed as active, the others as inactive; u = inconclusive; x = not tested or not shown; ! = not active in a repeat; [ ] = remark or other dose. Sampled rows, rich in hits. Any-hit rate of the full collection: about 2.3%. Unless noted, the call rests on the fitted dose curve; in most records, active means well fitted curve in the direction sought with a large enough effect; inconclusive means small, poorly fitted or top-dose-only effect, or another doubt; inactive means no such curve, though single readings can be large; an effect the other way counts as inactive or inconclusive. On the % scale 0 is the no-effect control and ±100 the full control effect.

SMILES	USP1-UAF1 inh	Tau fluor counter	FBPA coupling cs	Tau FP inhib	Tau ThT inhib
COC(=O)c1[nH]c2ccc(Br)cc2c1NC(=O)CN1CCCc2ccccc21	u	5µM*[quencher]	3	3%	u
CCc1ccccc1N1C(=O)N(CC(=O)c2ccc(Cl)cc2)c2ccccc2S1(=O)=O	-15%	-13%	x	u	1%
CC(C)(C)C1=CC(=O)C(N2CCOCC2)=CC1=O	u	-11%	-58*	18%	u
CC(C)=C1C(=O)NN(c2ccc(F)c(Cl)c2)C1=O	-25%	-19%	7	7%	u
Cc1ccc2scc(N3CCc4ccccc4C3)c(=O)c2c1	-8%	u	x	u	7.1µM*
CC(C)(C)C1CCc2onc(C(=O)Nc3sc4c(c3C#N)CCCC4)c2C1 (centres undefined)	u	-20%	x	u	32µM*
CCc1nc(-c2cc(S(=O)(=O)N3CCN(c4ccccc4OC)CC3)ccc2OC)no1	19%	-28%	x	-11%	-4%
O=C(Oc1ccccc1F)c1nc(SCc2ccc(F)cc2)ncc1Cl	3%	-25%	x	-15%	20µM*
COc1ccc(CN2CCNC(=O)C2CC(=O)NCCCn2cccn2)c(OC)c1 (centres undefined)	-20%	-7%	-4	-3%	-10%
COc1ccccc1CN1C(=O)C(=O)c2cccc(C)c21	-13%	-4%	x	4%	-14%
O=[N+]([O-])c1ccc(Oc2cccc3cccnc23)c([N+](=O)[O-])c1	-1%	16µM*[quencher]	-42*	-7%	8.9µM*
COc1ccc(Nc2ccc3c(c2)=NC2(CCCCC2)[N+]=3[O-])cc1	u	u	-48*	u	4.5µM*
CCOC(=O)c1c(N)sc(C)c1-c1ccccc1	x	u	-10	u	-7%
Cc1cccc(Nc2nc(-c3ccncc3)cs2)c1	-15%	u	-4	u	u
S=C(Nc1ccc(Nc2ccccc2)cc1)NC1CCCCCC1	-8%	10µM*[quencher]	0	9%	-16%
Cc1ccccc1CNC(=O)Cn1nc(C)c2nn(-c3ccc(Cl)cc3)c(C)c2c1=O	u	9%	x	8%	5%
Cc1ccc(C(=O)NCC(c2cccs2)S(=O)(=O)c2cccs2)cc1 (centres undefined)	u	-7%	x	-10%	-1%
c1ccc(-c2ccccc2OCCOCCN2CCOCC2)cc1	-15%	x	-51*	x	x
Cc1ccc(NC(=O)c2c(NC(=O)C(F)(F)F)sc3c2CCCCC3)cc1	-19%	u	x	10%	14µM*
N#Cc1c(NC(=O)C2CC(c3ccccc3Cl)=NO2)sc2c1CCC2 (centres undefined)	-13%	-22%	1	-2%	-13%
CC1(C)CC(=O)C(C=Nc2ccc(O)c(N=CC3=C(O)CC(C)(C)CC3=O)c2)=C(O)C1	-6%	u	-11	u	4µM*
CCc1ccc(S(=O)(=O)c2cn(CC(=O)Nc3ccc(F)c(Cl)c3)c3ccccc3c2=O)cc1	u	-25%	x	u	-1%
OC[C@@H]1[C@@H](c2ccc(Cl)cc2)C(c2ccc(F)cc2)=NN1c1ccccc1	-29%	25µM*[quencher]	-3	14%[81.3 µM]	-23%[81.4 µM]
COc1ccc(NCc2nnc(SCC(=O)N3CCCc4ccccc43)n2C)cc1	-19%	-5%	-38*	0%	-2%
COc1cc(C2C(C(=O)Nc3ccccc3C)=C(C)Nc3nc(SCc4cc(C)ccc4C)nn32)ccc1O (centres undefined)	u	-26%	x	-8%	-10%
SMILES	USP1-UAF1 inh	Tau fluor counter	FBPA coupling cs	Tau FP inhib	Tau ThT inhib
Oc1ccc2c(c1)C1CCCC1(N1CCOCC1)O2 (centres undefined)	-25%	-26%	-37*	u	u
O=c1cc(-c2ccccc2O)oc2c(O)c(O)ccc12	x	u	-56*	13µM*	11µM*
O=C(Nc1cc(Cl)cc(Cl)c1)c1ccc(F)c(S(=O)(=O)NC2CCCC2)c1	2%	u	x	10µM*	1%
CCn1nnc2cc(C(=O)Nc3ccc(C)c(Cl)c3)ccc21	-10%	-5%	x	2%	-2%
CCCCN(CC)CCNC(=O)CCC(=O)Nc1ccc2nc(N3CCN(C)CC3)cc(C)c2c1	-1%	-14%	-34*	-3%	-20%
COC(=O)c1cc(C)nc2c1C(=O)C(=O)C=C2N1CCOCC1	1.3µM*	x	-79*	x	x
COc1ccc(N=C2SCC(c3ccc(C)cc3)=NN2CCO)cc1	-11%	u	-4	13%	u
COc1c(O)ccc(/C=C(\C#N)c2nc3ccccc3[nH]2)c1[N+](=O)[O-]	-17%	u	-17	9%	7.1µM*
COc1ccccc1CNC(=O)C(NS(=O)(=O)c1ccc2c(c1)CCN2C(C)=O)C(C)C (centres undefined)	-7%	-12%	x	-8%	-8%
O=c1cc(-c2ccc(O)cc2)oc2c(-c3c(O)cc(O)c4c(=O)cc(-c5ccc(O)cc5)oc34)c(O)cc(O)c12	-9%	x	x	x	x
Cc1cccc(NC(=O)c2sc3nc4c(c(-c5cccs5)c3c2N)CN(C)CC4)c1	-8%	28µM*[quencher]	-1	u	16µM*
COc1ccccc1NS(=O)(=O)c1cc(NC(=O)c2cccc(S(=O)(=O)N(C)C)c2)ccc1N1CCOCC1	-23%	x	x	x	x
COc1cccc(NC(=O)CSc2ncc3c(n2)-c2ccc(Cl)cc2N(C)S3(=O)=O)c1	2%	-22%	x	u	-15%
COC(=O)/C(C#N)=C/c1c[nH]c2ccccc12	-20%	-19%	0	-9%	-13%
Cc1cc(Nc2ccc(Cl)cc2)nc(NCc2ccccc2)n1	-22%	18µM*[quencher]	-6	u	-18%
O=[N+]([O-])c1ccc(-c2csc(N/N=C/c3cccnc3)n2)cc1	-11%	u	5	4%	2.2µM*
CCCOc1ccc(NC(=O)CC2C(=O)N(c3ccc(C)cc3)C(=O)N2C(C)C)cc1 (centres undefined)	0%	-15%	x	-1%	5%
CCOc1ccc(-c2csc(NNC3=NCCCCC3)n2)cc1	u	-24%	-1	u	16µM*
O=c1ccsn1Cc1ccccc1	-10%	-17%	-3	14µM*	10µM*
